Screening data as filed in PubChem.
Compounds with a hit are over-represented: about 21% of the library has one in this group of screens.
Pf growth 96h: P. falciparum growth inhibition at 96 hours; 320,000 compounds, 6.9% hits; Potency, µM (top dose mostly 28.7 µM), without a hit: top-dose activity change, negative = inhibition, hits mostly inhibitors; P. falciparum luciferase reporter growth, 96 h; further: potency means the concentration at half of the fitted maximal effect; on the % scale 0 is the no-effect control and ±100 the full control effect
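Delayed-death screen, second-generation endpoint: infected erythrocytes, 2% hematocrit, 0.05% parasitemia final; 96 hours at 37 C, 5% CO2; luciferase detection reagent; luminescence decrease equals reduced growth.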
Shiga inhibitor: blocks Shiga toxin action in Vero cells. 290,000 compounds, 9.2% hits. inhibition, % at 38.7 µM. Vero cells, Shiga toxin protein synthesis inhibition reporter; in the data active means inhibition mostly above about 28%, no sharp cut-off; inactive means mostly below about 43%; further: 0% is about no effect
NS1 inh: inhibitors of influenza NS1 protein function. Potency, µM (highest dose often 46.1 µM), inactives show top-dose activity, positive = more growth. AID 2326. 270,000 compounds, 0.4% hits; calls by dose curve; further: potency means the concentration at half of the fitted maximal effect; actives are rising curves; nearly all actives have a fitted effect of over 50% in size
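S. cerevisiae expressing influenza A NS1, grown in glucose, washed, then diluted 1:100 into pH 6.0 -URA galactose medium with 23 nl compound. Growth recovery read as OD600; NS1-free strain serves as control.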
Pf growth 48h: inhibits P. falciparum growth in the first generation, 48 h. P. falciparum luciferase growth in erythrocytes, 48 h. Potency, µM (highest dose often 28.7 µM), for inactives: at the highest dose activity change, negative = inhibition, usual class: inhibitors. 310,000 compounds, 5.9% hits. AID 504832; further: potency means the concentration at half of the fitted maximal effect; on the % scale 0 is the no-effect control and ±100 the full control effect
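First compound was added to culture medium, then infected red cells at 0.1% parasitemia and 2% hematocrit (final). After incubation at 37 C under 5% CO2, luciferase detection reagent was dispensed and light output recorded.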
Sm TGR block: blocks Schistosoma mansoni thioredoxin glutathione reductase; Q962Y6; purified TGR, DTNB reduction, TNB absorbance 405 nm; Potency, µM (titrated, usually from 114 µM), for the others: at the highest dose activity change, negative = inhibition, actives largely listed as inhibitors; 360,000 compounds, 3% hits; AID 485364; further: potency means the concentration at half of the fitted maximal effect; on the % scale 0 is the no-effect control and ±100 the full control effect; nearly all actives have a fitted effect of over 60% in size
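Kinetic colorimetric format: TGR-catalysed, NADPH-driven DTNB reduction monitored via TNB absorbance. Enzyme dispensed at 20 nM; compound exposure 15 min at room temperature before reaction start.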
CHX counter: counter-screen hit for Shiga toxin inhibitors, cycloheximide; AID 2314; cell reporter, cycloheximide protein synthesis inhibition counterscreen; 300,000 compounds, 12% hits; max response, %; in the data active means max response mostly above about 13%, no sharp cut-off; inactive means mostly below about 14%; further: read at 38.3 µM for the half of the compounds with a filed dose; 0% is about no effect
Numbers without * were called inactive; u = inconclusive; x = no result given; + = active, no number. Unless noted, the call rests on the fitted dose curve; in most records, active means well fitted curve in the direction sought with a large enough effect; inconclusive means small, poorly fitted or top-dose-only effect, or another doubt; inactive means no such curve, though single readings can be large; an effect the other way counts as inactive or inconclusive.

SMILES	Pf growth 96h	Shiga inhibitor	NS1 inh	Pf growth 48h	Sm TGR block	CHX counter
CCc1ccccc1NC(=S)N(CCN1CCOCC1)Cc1ccccc1F	10µM*	-12	2%	-22%	39%	-4
CC(=O)N1CCN(c2ccc(NC(=O)c3ccc4ccccc4c3)cc2)CC1	-26%	7	-4%	-26%	-9%	26*
COc1ccc(O)c(C2=Nc3ccccc3N=C(c3ccccc3)C2)c1	91%	87	u	66%	23%	42
Cc1ccc(/C=C2/NC(=O)N(c3ccccc3)C2=O)o1	-6%	90*	-24%	104%	32µM*	32*
CCCC(=O)Nc1cc(C)c(O)c(-c2nc3ncccc3o2)c1	x	x	x	x	-4%	x
Cc1cc(NC(=O)c2ccccc2Cl)no1	x	+	16%	172%	10%	54*
CCCCOC(=O)c1ccc(NC(=O)CSc2nnnn2C)cc1	10%	1	1%	0%	2%	2
O=C(O)c1ccccc1OCc1nc2ccccc2s1	274%	110*	3%	196%	9%	65*
Cc1ncsc1CCOC(=O)c1ccc(N2CCOCC2)c([N+](=O)[O-])c1	-5%	58	x	-25%	-15%	27
CC(C)CNC(=O)C1=CC(c2ccc3c(c2)OCO3)=NS(=O)(=O)N1C	x	x	x	x	-5%	x
CC(CN1CCCC1)OC(=O)c1ccc(Cl)cc1Cl (stereo not drawn)	-22%	-2	-17%	0%	0%	6
CCOc1ccc(C(=O)Nc2cccc(C)n2)cc1	114%	25	-9%	146%	26%	25*
Cc1ccc(NC(=O)CCc2nc(-c3ccccc3F)no2)c(C)c1	x	x	x	x	1%	x
Cc1ccc(-c2cnc(-c3ccncc3)o2)cc1	x	95*	-49%	-14%	-11%	33*
COc1cccc(C(=O)/C=C/Nc2ccc(S(=O)(=O)Nc3cnc4ccccc4n3)cc2)c1	3%	98*	21%	36%	-18%	69*
O=[N+]([O-])c1cccc(/C=N/Nc2nc(C(Cl)(Cl)Cl)nc3ccccc23)c1	u	-11	4%	1µM*	-3%	1
Cc1ccc(CN2CCNC(=O)C2CC(=O)O)cc1 (stereo not drawn)	34%	2	-1%	7%	35µM*	3
CCN(CC)S(=O)(=O)c1ccc(OCC2CCCCO2)c([N+](=O)[O-])c1 (stereo not drawn)	u	4	-12%	u	-7%	0
CC(C)(C)c1ccc(NC(=O)c2ccc(=O)[nH]n2)cc1	422%	111*	-3%	161%	6%	54*
Cc1ccnc(NC(=O)c2cccc(S(=O)(=O)N3CCCc4ccccc43)c2)c1	1.9µM*	x	x	1.9µM*	5%	x
O=C(CSc1ccc2nnc(-c3ccccn3)n2n1)Nc1ccccc1	u	-9	7%	13µM*	10%	1
NC1=NC(=O)/C(=C/c2ccccc2OS(=O)(=O)c2ccc3ccccc3c2)S1	u	-2	8%	0%	-14%	-2
Cc1cc(C)nc(SCC(=O)N/N=C/c2cccc([N+](=O)[O-])c2)n1	u	11	8%	27%	-2%	-1
COc1ccc(-c2ccc(SCc3ccccn3)nn2)cc1OC	2.6µM*	35	x	3%	-1%	29*
COc1ccc(NC(=O)c2ccc(Cl)nc2)cc1S(=O)(=O)N1CCCCC1	u	-8	2%	u	-2%	-3
O=S(=O)(/C=C/c1ccccc1)N1CCN(Cc2ccccc2)CC1	27%	-25	-1%	7%	-12%	-2
COc1ccc(S(=O)(=O)Nc2cc(SCC(=O)O)c(O)c3ccccc23)cc1	u	-8	3%	4.1µM*	3.5µM*	1
CC(N)COC(=O)C(CCCCN)NC(=O)Cc1c(-c2ccc3ccccc3c2)[nH]c2c1ccc1ccccc12 (stereo not drawn)	x	15	x	x	x	-6
O=C(Nc1ccc(Oc2ccc(Cl)cc2)cc1)c1ncn[nH]1	36%	-8	-20%	9.3µM*	2%	-2
Cc1ccc(NC(=O)Cn2c(SCc3ccc(F)cc3)nc3cccnc32)cc1F	x	x	x	x	-5%	x
